Measurements from ChEMBL document CHEMBL1157539, “Thousands of chemical starting points for antimalarial lead identification” (Nature, 2010).

Assays:
Assay type in all cases: functional
Plasmodium falciparum [1] = assay: GSK_TCMDC: Inhibition of Plasmodium falciparum 3D7 in whole red blood cells, using parasite LDH activity as an index of growth. Test compounds present at 2uM
Plasmodium falciparum [2] = assay: GSK_TCMDC: Inhibition of Plasmodium falciparum Dd2 in whole red blood cells, using parasite LDH activity as an index of growth. Test compounds present at 2uM
HepG2 = assay: GSK_TCMDC: Percent inhibition of human HepG2 cell line. Test compounds present at 10uM.

Row | SMILES | Inhibition (Plasmodium falciparum [1]) [%] | Inhibition (Plasmodium falciparum [2]) [%] | Inhibition (HepG2) [%]
1 | CCCNCc1ccc(-c2ccc(CN(CCOC)C(=O)COc3ccccc3Cl)cc2)nc1.O=C(O)C(F)(F)F | 96 | 29 | 0
2 | COc1cc(OC)c(NC(=O)C2c3ccccc3C(=O)N(C)C2c2cccs2)cc1Cl (stereo not drawn) | 99 | 52 | 4
3 | O=C(Nc1cccc(CN2CCCN(Cc3cccc(O)c3)CC2)c1)c1ccc(Cl)c(Cl)c1.O=C(O)C(F)(F)F | 100 | 79 | 25
4 | CCOc1ccc(/C=C/C(=O)Nc2cccc3c2CCN(C)C3)cc1.Cl | 92 | 3 | 0
5 | CC(C)N1CCN(C(=O)c2ccc(CNCCCN3CCN(c4ccccc4C(F)(F)F)CC3)s2)CC1.Cl | 98 | 42 | 32
6 | COc1ccc2nc(-c3ccccc3)cc(N/N=C/c3ccc([N+](=O)[O-])cc3)c2c1 | 100 | 100 | 89
7 | CN(C)C(=O)c1cc(CNCc2ccccc2)ccc1-c1cccc(CNCc2ccc(-c3ccccc3)cc2)c1.O=C(O)C(F)(F)F | 90 | 12 | 27
8 | CCN(CC)c1ccc(C(=O)Cn2ccc(=N)cc2)cc1 | 84 | 64 | 92
9 | COc1cc(Cl)c(C)cc1-n1cc(C(=O)c2cc(Br)ccc2O)cc(C#N)c1=O | 95 | 35 | 3
10 | CC1CCc2c(C(=O)N3CCc4ccccc4C3)csc2C1 (stereo not drawn) | 99 | 75 | 9
11 | C=CCC1OC(=O)c2cc(OC)cc(OC)c21 (stereo not drawn) | 95 | 100 | 100
12 | CC(CN(C)C)C(=O)Nc1cccc(-c2cccc(-c3nc4ccccc4[nH]3)c2)c1 (stereo not drawn) | 94 | 25 | 42
13 | CN1CCN(c2ccc(-c3cccc(NC(=O)c4cccc(Cl)c4)c3)nn2)CC1 | 94 | 37 | 5
14 | O=C(/C=C/c1ccc(Cl)c(Cl)c1)NCCCCCN1CCCN(C(=O)Nc2ccc(F)c(F)c2)CC1 | 100 | 0 | 26
15 | CCCCCCP(=O)(COc1ccc(CCN(CC(O)COc2cccc3[nH]c(C(N)=O)cc23)CC(O)COc2cccc3[nH]c(C(N)=O)cc23)cc1)OCCCC (stereo not drawn) | 99 | 97 | 0
16 | COc1cccc(-c2nn(C)c3sc(C(=O)NCCN4CCN(c5ccccc5F)CC4)cc23)c1 | 85 | 40 | 9
17 | CCN(CC)CCN(Cc1ccc(-c2ccc(Br)cc2)cc1)C(=O)Cn1c(CCc2cccc(F)c2F)nc(=O)c2ccccc21.O=C(O)C(O)C(O)C(=O)O | 98 | 74 | 37
18 | CC(CN1CCN(C)CC1)C(=O)Nc1cccc(-c2cccc(-c3nc4cc(F)ccc4[nH]3)c2)c1 (stereo not drawn) | 100 | 78 | 23
19 | CN1CCN(Cc2ccc(-c3cccc(-c4nc5ccccc5[nH]4)c3)cc2)CC1.O=C(O)C(F)(F)F | 93 | 6 | 21
20 | CC(C)N(C(=O)CSc1nc2cc(Cl)ccc2c(=O)n1Cc1ccccc1)C(C)C | 100 | 97 | 0
21 | CC(=O)Nc1ccc(C(=O)Nc2cccc(-c3csc(-c4nc5ccccc5[nH]4)c3)c2)cn1 | 100 | 97 | 6

Row | SMILES | Inhibition (Plasmodium falciparum [1]) [%] | Inhibition (Plasmodium falciparum [2]) [%] | Inhibition (HepG2) [%]
22 | Cc1cccc2nc(-c3ccc(-c4cccc(C(=O)NCCN5CCCC5)c4)s3)[nH]c12 | 94 | 2 | 22
23 | CCCCc1ccccc1NS(=O)(=O)c1ccc(OC)c(N2CCNCC2)c1.Cl | 91 | 2 | 6
24 | COc1ccc(CNCc2ccc(-c3ccc(-c4nc5cccc(C)c5[nH]4)s3)cc2)cc1.O=C(O)C(F)(F)F | 100 | 89 | 54
25 | CC1CNC(c2ccc(NC(=O)c3ccc(C(=O)Nc4ccc(C5=NC(C)CN5)cc4)cc3)cc2)=N1.CS(=O)(=O)O (stereo not drawn) | 99 | 100 | 15
26 | COc1ccccc1N1CCN(CCCCNC(=O)c2ccc(NC(=O)c3ccc(OC(F)(F)F)cc3)cc2)CC1.Cl | 100 | 39 | 29
27 | CC(C)(C)c1ccc(C(=O)N2CCC3(CC2)C(=O)N(CC(=O)NCC2CCCO2)CN3c2ccccc2)cc1 (stereo not drawn) | 100 | 100 | 8
28 | CC(C)NCc1ccc(-c2cccc(-c3nc4cc(C(F)(F)F)ccc4[nH]3)c2)cc1.O=C(O)C(F)(F)F | 100 | 100 | 21
29 | O=[N+]([O-])c1nc(Br)n(Cc2ccc(Cl)cc2)n1 | 96 | 95 | 0
30 | COc1cccc(CCc2nc3c(N4CCC(Cc5ccccc5)CC4)cccc3n2CC2CNCCO2)c1.O=C(O)C(F)(F)F (stereo not drawn) | 94 | 96 | 4
31 | CCOc1cc(C(=O)NCc2ccc(Cl)c(Cl)c2)ccc1-c1nc2cc(Cl)ccc2[nH]1 | 97 | 4 | 10
32 | COc1ccc2nc3cc(Cl)ccc3c(NCCCO)c2c1 | 100 | 100 | 32
33 | O=C(Nc1ccc(OC2CCN(Cc3ccc(F)cc3)C2)c(Cl)c1)c1ccccc1.O=C(O)C(F)(F)F (stereo not drawn) | 91 | 86 | 11
34 | Cc1cccc2c(C(=O)NC3CCN(Cc4ccccc4)CC3)cc(-c3cccnc3)nc12 | 81 | 10 | 12
35 | O=C1COC2(CN1CC1CCN(Cc3ccc(O)c(Cl)c3)C1)c1ccccc1-c1ccccc12.O=CO (stereo not drawn) | 93 | 50 | 6
36 | Cc1cnc(NC(=O)c2cn(-c3ccccc3)nc2-c2cccs2)s1 | 91 | 1 | 0
37 | Cc1nc(-c2ccc3c(c2)CCN(CCC2CCC(NC(=O)c4cc5cccc(Cl)c5[nH]4)CC2)CC3)no1.Cl (stereo not drawn) | 100 | 46 | 36
38 | COc1ccccc1-c1cccc(-c2cccc(NC(=O)c3ccc([N+](=O)[O-])o3)c2)n1 | 97 | 59 | 78
39 | Cn1nccc1C(=O)NCCNCc1ccc(-c2ccc(-c3nc4cc(F)ccc4[nH]3)cc2)cc1.O=C(O)C(F)(F)F | 100 | 98 | 28
40 | COc1ccc(-c2cccc(CNCc3ccc(F)cc3)c2)cc1S(=O)(=O)NCCN1CCCC1.O=C(O)C(F)(F)F | 100 | 16 | 20
41 | N=C(N)Nc1nc(-c2cccc(NC(=O)NCC(c3ccccc3)c3ccccc3)c2)cs1 | 100 | 87 | 0
42 | Cl.N#Cc1ccc(-c2ccc(C(=O)Nc3ccc4c(c3)CCN(C3CCC3)CC4)nc2)cc1 | 99 | 63 | 21

Row | SMILES | Inhibition (Plasmodium falciparum [1]) [%] | Inhibition (Plasmodium falciparum [2]) [%] | Inhibition (HepG2) [%]
43 | Cc1cc(O)c(CN2CCN(Cc3cccs3)CC2)cc1C(C)C | 98 | 97 | 7
44 | Cc1ccc(NC(=O)c2cccc(CN3CCCN(Cc4cccc(O)c4)CC3)c2)cc1F.O=C(O)C(F)(F)F | 99 | 45 | 20
45 | O=C(Nc1cc(Cl)cc(Cl)c1)Nc1ccccc1C(=O)NC1CCCCC1 | 100 | 100 | 12
46 | Cc1cc(N[C@@H](Cc2ccccc2)C(=O)NCc2cccc(F)c2)nc(NCCOc2ccccc2)n1.O=C(O)C(F)(F)F | 97 | 7 | 0
47 | c1ccc(-c2[nH]c3ccccc3c2CN2CCC(N3CCCCC3)CC2)nc1 | 100 | 82 | 13
48 | CCOc1cc(C)ccc1C1CCN(CCN2CCC(CNC(=O)c3ccc(-c4ccc(C(F)(F)F)cc4)cc3)CC2)CC1 | 98 | 89 | 53
49 | O=C(Nc1ccc(-c2cccc(-c3nc4ccccc4[nH]3)c2)cc1)c1cnn2cccnc12 | 99 | 36 | 64
50 | CNCCCNc1ccnc2cc(Cl)ccc12 | 100 | 25 | 11
51 | CN1CCN(c2ccc(Nc3c(C(N)=O)cnc4cc(-c5ccoc5)ccc34)cc2C(F)(F)F)CC1.Cl | 100 | 97 | 13
52 | O=C(OCc1ccccc1)N1CCc2c([nH]c3ccccc23)C1CCC(F)(F)F (stereo not drawn) | 94 | 81 | 0
53 | CN(C)CCOc1ccc(/C(=C(/CCCn2ccnc2)c2ccccc2)c2ccc(O)cc2)cc1 | 100 | 99 | 13
54 | Cc1c(CNCCN2CCCCC2)c(C(=O)O)c(C)n1Cc1ccc(Cl)cc1 | 97 | 93 | 4
55 | COc1ccc(N2CCN(CCCCNC(=O)c3ccc(NC(=O)c4cc(C(F)(F)F)cc(C(F)(F)F)c4)cc3)CC2)c(OC)c1 | 100 | 99 | 30
56 | CCn1nc(C(=O)NC2CCOc3ccccc32)c2ccccc2c1=O (stereo not drawn) | 86 | 59 | 13
57 | CN1CCCC(CN2CCN(Cc3cccc(-c4ccc(-c5nc6cc(F)ccc6[nH]5)cc4)c3)CC2)C1.O=C(O)C(F)(F)F (stereo not drawn) | 100 | 100 | 78
58 | N#CC(CC(=O)c1ccc(Cl)cc1)c1cccc(F)c1 (stereo not drawn) | 97 | 4 | 5
59 | COc1cc(NC(=O)Nc2cccc3ccccc23)c(OC)cc1Cl | 97 | 71 | 0
60 | CCCCCN1CCC(NS(=O)(=O)c2cccc(C(=O)Nc3cccc(C(F)(F)F)c3)c2)C1.O=C(O)C(F)(F)F (stereo not drawn) | 86 | 17 | 25
61 | Nc1cccc(CNCc2cccc(-c3cccc(-c4nc5cc(F)ccc5[nH]4)c3)c2)c1.O=C(O)C(F)(F)F | 100 | 82 | 5
